Experimental data taken from PubChem BioAssay.
Where “and” joins values, the source holds several entries; their conditions need not be identical. Equal entries are not always repeated. For some of these results: Entries with a potency or affinity are not part of this list.

Tests used:
[1] = polyglutamine-triggered caspase-3 activation inhibitors, cell-based (AID 1583); settings: polyglutamine-induced caspase-3 activation, cell assay; stronger effect = higher value;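 tested at 10 µM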
[2] = suppressors of polyQ aggregation in yeast, 75Q-TubU reporter (AID 1593); settings: Yeast 75Q polyglutamine aggregation reporter
[3] = rescue of polyQ-huntingtin neuronal dysfunction in worms, whole organism, C. elegans mechanosensory neurons, N-terminal huntingtin (AID 1599); settings: touch response, stronger effect = higher value
[4] = inhibitors of mitochondrial cytochrome c release, biochemical, purified mitochondria (AID 1603); settings: stronger effect = lower value;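 note: mouse liver mitochondria challenged with calcium chloride; signal normalized to the plate average as 100%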
[5] = inhibitors of polyQ protein aggregation (AID 1604); settings: polyglutamine-induced protein aggregation inhibition assay; stronger effect = higher value; tested at 2.5 µM

| Compound | inhibition [1] | score [2] | rescue above control [3] | cytochrome c release ratio [4] | inhibition of aggregation [5] |
| --- | --- | --- | --- | --- | --- |
| CCN(CC)C(=O)c1cccc(C)c1 | 9.84% | 1.21 | -4.11 | 1.07 | 28.8% |
| CC(=O)N(O)CCCCCNC(=O)CCC(=O)N(O)CCCCCNC(=O)CCC(=O)N(O)CCCCCN | -1.64% | 0.93 | -3.69 | 0.93 | 63.2% |
| CC[N+](CC)(CC)CCOc1cccc(OCC[N+](CC)(CC)CC)c1OCC[N+](CC)(CC)CC | 2.37% | 1.11 | 4.9 | 1.78 | 83.6% |
| CN(C)CCC(c1ccccc1)c1ccccn1 (stereo not given) | 12.1% | 1.44 | -9.39 | 1 | -15.2% |
| Nc1ccc(C(=O)O)cc1 | 2.66% | 1.16 | -2.5 | 0.9 | 72.2% |
| Cc1cc(NC(=O)C2=C(O)c3ccccc3S(=O)(=O)N2C)no1 | 49.9% | 0.18 | -11.8 | 1.04 | 72.2% |
| CC/C(=C(/CC)c1ccc(O)cc1)c1ccc(O)cc1 | 48.1% | 0.36 | -4.53 | 0.65 | 38.5% |
| CN(C)c1ccc(C(=C2C=CC(=[N+](C)C)C=C2)c2ccc(N(C)C)cc2)cc1 | 60.7% | -6.36 | 0 | 1.35 | 16.7% |
| CC(=O)Oc1ccccc1C(=O)O | -10.2% | 1.29 | 9.45 | 1.35 | 61.5% |
| CN1CCN(CC(=O)N2c3ccccc3C(=O)Nc3cccnc32)CC1 | 9.26% | 1.57 | 18.8 | 1.27 | 63.5% |
| NC(N)=NS(=O)(=O)c1ccc(N)cc1 | -31.1% | 1.49 | -3.67 | 1.37 | 93.6% |
| CC(=O)NS(=O)(=O)c1ccc(N)cc1 | 11.3% | 1.36 | -14.1 | 1.02 | 48.5% |
| O=C1c2cccc(O)c2C(=O)c2c(O)cccc21 | -36.4% | -0.3 | -2 | 1.21 | 58.9% |
| Oc1c(Br)cc(Br)c2cccnc12 | 46.3% | -0.06 | 10.9 | 2 | 80.3% |
| Oc1cccc(O)c1 | 9.11% | 1.66 | 3.39 | 0.9 | 60.3% |
| N[C@@H](Cc1ccc(O)c(O)c1)C(=O)O | -16.6% | 1.55 | 6.71 | 0.96 | 83.3% |
| CCN(CC)CCOc1ccc(/C(=C(\Cl)c2ccccc2)c2ccccc2)cc1 | -2.8% | -0.01 | 11.2 | 4.67 | 46.5% |
| CCCCOc1ccc(C(=O)CCN2CCCCC2)cc1 | -5.19% | 1.14 | 14.1 | 0.48 | 80.3% |
| CCCCOc1cc(C(=O)NCCN(CC)CC)c2ccccc2n1 | -0.9% | 1.3 | -3.49 | 1.15 | 50% |

| Compound | inhibition [1] | score [2] | rescue above control [3] | cytochrome c release ratio [4] | inhibition of aggregation [5] |
| --- | --- | --- | --- | --- | --- |
| NC(=O)c1ncn([C@@H]2O[C@H](CO)[C@@H](O)[C@H]2O)n1 | 21% | 1.56 | -2.31 | 1.02 | 21.6% |
| Cc1cc(-c2ccccc2)nnc1NCCN1CCOCC1 | 7.39% | 1.28 | 5.33 | 1.03 | 66.7% |
| CC(=O)Nc1ccccc1 | 14.3% and 16.3% | 1.29 and 1.35 | -5.57 and 2.9 | 1.36 and 1.09 | 42.4% and 85.9% |
| CCN(CC)C(C)CN1c2ccccc2Sc2ccccc21 (stereo not given) | -20.5% | 1.11 | -4.48 | 0.98 | 54.5% |
| O=C(O)CCCCC1CCSS1 (stereo not given) | -33.9% | 0.61 | 2.24 | 0.89 | 39.2% |
| C[C@H]1c2cccc(O)c2C(O)=C2C(=O)[C@]3(O)C(O)=C(C(N)=O)C(=O)[C@@H](N(C)C)[C@@H]3[C@@H](O)[C@@H]21 | -6.11% | 0.83 | 0 | 0.35 | 64.1% |
| S=P(N1CC1)(N1CC1)N1CC1 | 8.19% | 0.94 | -0.95 | 0.82 | 63.2% |
| CN(Cc1cc(Br)cc(Br)c1N)C1CCCCC1 | 50% | 1.59 | -1.24 | 1.12 | 80.3% |
| CCC(=O)O[C@H]1[C@H](O[C@@H]2[C@@H](C)[C@H](O[C@H]3C[C@@](C)(OC)[C@@H](O)[C@H](C)O3)[C@@H](C)C(=O)O[C@H](CC)[C@@](C)(O)[C@H](O)[C@@H](C)C(=O)[C@H](C)C[C@@]2(C)O)O[C@H](C)C[C@@H]1N(C)C | -0.34% | -0.96 | 11.4 | 1.02 | 87.3% |
| CCO/C([O-])=N/c1c[n+](N2CCOCC2)no1 | -3.16% | 1.13 | 3.21 | 0.83 | 36.6% |
| O=c1cc(CO)occ1O | 12% | 1.29 | 10.1 | 0.94 | 21.8% |
| CC(C)NCC(O)c1ccc2ccccc2c1 (stereo not given) | 0.74% | 1.15 | -8.05 | 0.68 | 88% |
| CCCCCCOc1ccccc1C(N)=O | 0.61% | 0.45 | -0.6 | 1.11 | 67.5% |
| Cn1c(=O)c2c(ncn2C)n(C)c1=O | 5.72% | 1.32 | 4.29 | 1.5 | 74.9% |
| COc1cccc(OC)c1C(=O)N[C@@H]1C(=O)N2[C@@H]1SC(C)(C)[C@@H]2C(=O)O | 11.5% | 1.48 | -12.3 | 0.93 | 45.9% |
| CCCc1ncc(C[n+]2ccccc2C)c(N)n1 | -2.36% | 1.6 | -0.43 | 0.95 | 84.8% |
| CN(C)/N=N/c1nc[nH]c1C(N)=O | 17.5% | 1.36 | -5.12 | 0.99 | 9.26% |
| Nc1ccc(C(=O)O)c(O)c1 | -17.6% | 1.08 | 7.16 | 1.48 | 88.8% |
| O=C1OCCN1/N=C/c1ccc([N+](=O)[O-])o1 | 4.31% | 0.66 | 4.89 | 1.17 | 27% |
